Measurements reported in PubChem BioAssay (NCI).
The panel holds about 83,000 compounds, 20% with a hit somewhere; the sample as a whole holds those more often.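 48-hour exposure, single concentration, 96-well plates; percent growth endpoint where 0 means no net growth. Active: below 10.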 Unmarked numbers belong to inactive results. Activity calls are given as the source filed them.

Tests used:
Test in all cases: NCI-60 one-dose screen, 48 h (100 = growth as untreated, 0 = no growth, -100 = all killed)
Settings in all cases: 10 µM
[1] = system: SK-MEL-2 melanoma
[2] = system: EKVX NSCLC
[3] = system: SN12C renal
[4] = system: UO-31 renal
[5] = system: TK-10 renal
[6] = system: ACHN renal
[7] = system: CAKI-1 renal
[8] = system: A498 renal
[9] = system: CCRF-CEM leukemia
[10] = system: MOLT-4 leukemia

Row | Compound | growth [1] | growth [2] | growth [3] | growth [4] | growth [5] | growth [6] | growth [7] | growth [8] | growth [9] | growth [10]
1 | CCN(CC)CC(O)CNc1ccnc2cc(Cl)c(Cl)cc12 (stereo not given) | 108% | 92% | 79% | 53.7% | 95.2% | 98.4% | 80.7% | 98.7% | 94.9% | 82.3%
2 | COc1cc(/C=C/C(=O)c2cc(-c3ccccc3)ccc2O)cc(OC)c1OC | 77.2% | 54% | 76.2% | 53.4% | 105% | 77.3% | 61.6% | 74.3% | 8.52% (active) | 28%
3 | CCCCNC(=O)Oc1ccc(/C(=C(\C)c2ccc(OC)cc2)c2ccc(OCCN3CCCCC3)cc2)cc1 | 67.8% | 68.3% | 69.1% | 11.2% | 102% | 78.6% | 60.3% | 71% | 58.5% | 20.1%
4 | O=C(Nc1cccc([N+](=O)[O-])c1)NN1CCCCCC1 | 105% | 81.3% | 96.5% | 92.5% | 105% | 94.6% | 96.2% | 77.3% | 86.1% | 106%
5 | Nc1ccc2c(c1)Cc1cc(N)c(Cl)cc1-2 | 102% | 57.2% | 89.8% | 52.6% | 115% | 98.5% | 94.1% | 118% | 79.8% | 90%
6 | NC(=O)C12C(=O)NC(=O)C1(C(=O)O)C21CCCC1 (stereo not given) | 108% | 106% | 101% | 75.8% | 111% | 112% | 112% | 114% | 96.9% | 97.2%
7 | CCOC(=O)C(=O)Cc1cccnn1 | 103% | 111% | 99.9% | 82.9% | 101% | 103% | 103% | 113% | 91.7% | 93.4%
8 | Oc1ccc(Cn2cc3c(c2-c2ccccc2)CCc2cnoc2-3)cc1 | 102% | 80.2% | 91.7% | 88.8% | 111% | 90% | 81.7% | 104% | 99.1% | 80.5%
9 | C=CCn1ccc(=O)nc1SC | 107% | 104% | 104% | 89% | 101% | 108% | 106% | 104% | 104% | 100%
10 | COC1OC2COC(c3ccccc3)OC2C(=O)C1NC(=O)c1ccccc1 (stereo not given) | 94% | 79.5% | 96.7% | 72.5% | 108% | 98.9% | 88.9% | 116% | 97.7% | 110%
11 | CC1(C)CC(OCCCC[P+](c2ccccc2)(c2ccccc2)c2ccccc2)CC(C)(C)N1O | -23.4% (active) | 3.22% (active) | 4.65% (active) | -18.8% (active) | -21.1% (active) | -8.25% (active) | -25.7% (active) | -5.35% (active) | -37.1% (active) | 0.462% (active)
12 | COc1ccc(/C(=C/c2cc(OC)c(OC)cc2[N+](=O)[O-])C(=O)O)cc1 | 107% | 105% | 104% | 83% | 118% | 108% | 96.1% | 105% | 98.6% | 103%
13 | COC(=O)c1ccc(Cn2ccc(=O)[nH]c2=O)cc1 | 100% | 116% | 104% | 89.3% | 104% | 107% | 97.4% | 120% | 92% | 89.3%
14 | O=C(CCc1ccccc1)N1CCN(C(=O)CCc2ccccc2)CC1 | 104% | 115% | 96.9% | 60.1% | 111% | 104% | 95.1% | 152% | 88.2% | 88.6%
15 | Cn1cnc([N+](=O)[O-])c1Sc1nnc(-c2ccccc2)c(-c2ccccc2)n1 | 73% | 119% | 72.2% | 55.3% | 48.1% | 65.9% | -7.14% (active) | 97.9% | 8.92% (active) | 41%
16 | [O-]c1c[n+](-c2ccc(Cl)cc2)no1 | 102% | 103% | 92.9% | 84.8% | 116% | 106% | 108% | 98.7% | 111% | 102%
17 | COc1cc(/C=C/C(=O)c2cc(-c3ccc(C(F)(F)F)cc3)ccc2O)cc(OC)c1OC | 70.1% | 61.2% | 66.7% | 46.7% | 98% | 68.4% | 47.2% | 82.6% | 7.45% (active) | 15.5%
18 | C=CCNCCCN1C(=O)c2ccc3c4c(ccc(c24)C1=O)C(=O)N(CCCNCC=C)C3=O | -35.6% (active) | -78.7% (active) | -77.7% (active) | -44.3% (active) | -3.01% (active) | -9.77% (active) | -42.8% (active) | -71% (active) | 4.96% (active) | -3.33% (active)
19 | CC(=O)Oc1ccc(C2=Cc3ccc(OC(C)=O)cc3OC2C)cc1 (stereo not given) | 61% | 56.7% | 66.9% | 18.6% | 82.7% | 10% | 43.6% | 82.6% | 24.3% | 36.7%
20 | COc1cc(N=C2C(=O)N(Cc3ccccc3)c3ccccc32)cc(OC)c1OC | 98.3% | 101% | 99.6% | 77.3% | 112% | 97.4% | 83.8% | 108% | 29.5% | 96.9%
21 | COc1cc(/C=C2\C(=O)Nc3cc(C)c(O)cc32)cc(OC)c1OC | 79.3% | 48.5% | 71.3% | 43% | 85% | 68.4% | 15.7% | 98.2% | 16.3% | 53%
22 | CC1(C)CC(=O)c2c(nc3ccc(Cl)cc3c2-c2ccccc2)C1 | 81.2% | 95.9% | 92.5% | 66% | 118% | 93.9% | 85.5% | 115% | 49.5% | 68.2%
23 | CC[C@@]1(C(N)=O)CC2C=CC1C2 (stereo not given in full) | 105% | 102% | 102% | 95.5% | 108% | 113% | 103% | 123% | 87.9% | 88.3%
24 | Cc1ccc(Cl)cc1Nc1nc(C(F)(F)F)ccc1C(=O)N/N=C/c1c(Cl)cccc1Cl | 0.639% (active) | 4.91% (active) | 9.96% (active) | -23.3% (active) | 22.7% | 0.0524% (active) | -12.5% (active) | -13.3% (active) | -21.2% (active) | 8.23% (active)
25 | Cc1cc(C#Cc2ccccc2)ccc1-n1c(/C=C/c2cc(O)ccc2O)nc2ccccc2c1=O | -12.9% (active) | -7.48% (active) | -5.43% (active) | -27.9% (active) | 29.7% | 8.83% (active) | -5.93% (active) | 41% | 7.82% (active) | 3.81% (active)
26 | CCOc1nc(-c2ccccc2)cc2c(O)c(C(=O)NCCCO)[nH]c(=O)c12 | 92.7% | 108% | 103% | 79.6% | 146% | 91.6% | 87.8% | 93.5% | 68% | 97%
27 | CCOC(=O)c1cc2c(n1Cc1cccc(OC)c1)-c1oncc1CC2 | 34.7% | 50.6% | 37.1% | -0.772% (active) | 53.2% | 42.8% | 7.23% (active) | 10.8% | 13.1% | 33.1%
28 | Cn1c(=O)c2[nH]c(C(O)c3ccc(Cl)cc3)nc2n(C)c1=O (stereo not given) | 96.4% | 98.7% | 89.8% | 82.3% | 108% | 103% | 105% | 95.1% | 99.3% | 103%
